Data taken from PubChem BioAssay (NCATS).
Records with an inconclusive call do not appear. The source made the active and inactive calls. Calls come from the whole dose curve; as a rule, active = well fitted curve in the direction sought with a large enough effect; inconclusive = small, poorly fitted or top-dose-only effect, or another doubt; inactive = no such curve, though single readings can be large; an effect the other way counts as inactive or inconclusive.

How the values were obtained:
[1] = Primary redox qHTS assay for identification of artifact compounds. (AID 1845223)
Procedure, shortened: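 Amplex Red (25 uM) and HRP (250 mU/mL) in HBSS, with compounds for 15 min, then 250 uM DTT for 30 min, room temperature, dark. Fluorescence 525/598 nm read; normalized to DMSO and 10 uM DA3003; Hill fit.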

[2] = Quantitative High-Throughput drug screen in 47 multiple myeloma cell lines against the NCATS MIPE library collection: FR4_PLB cell viability assay (AID 1918924; note: nearly all actives have a fitted effect of over 35% in size; note: potency is the fitted concentration of half-maximal effect)
Procedure, shortened: (§1)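 CellTiter-Glo luminescence (ATP) after 48 h compound exposure, 37C/5% CO2; 500 cells/well; MIPE 4.0 approved/investigational drugs pinned in; DMSO = 100%, media only = 0% viability.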

[3] = Quantitative High-Throughput drug screen in 47 multiple myeloma cell lines against the NCATS MIPE library collection: Delta47_JCRB cell viability assay (AID 1918925; note: nearly all actives have a fitted effect of over 45% in size; note: potency is the fitted concentration of half-maximal effect)
Procedure, shortened: (§2)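 Approved and investigational drugs from MIPE 4.0 were added by pin tool to 500 cells per well. After 48 hours at 37C, ATP-based CellTiter-Glo luminescence indicated remaining viability.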

[4] = Quantitative High-Throughput drug screen in 47 multiple myeloma cell lines against the NCATS MIPE library collection: EJM_DSMZ cell viability assay (AID 1918926; note: nearly all actives have a fitted effect of over 30% in size; note: potency is the fitted concentration of half-maximal effect)
Procedure, shortened: as §2

[5] = Quantitative High-Throughput drug screen in 47 multiple myeloma cell lines against the NCATS MIPE library collection: AMO1_DSMZ cell viability assay (AID 1918927; note: nearly all actives have a fitted effect of over 30% in size; note: potency is the fitted concentration of half-maximal effect)
Procedure, shortened: as §2

[6] = Quantitative High-Throughput drug screen in 47 multiple myeloma cell lines against the NCATS MIPE library collection: ARD_JJKsccE7 cell viability assay (AID 1918929; note: potency is the fitted concentration of half-maximal effect)
Procedure, shortened: as §2

[7] = Quantitative High-Throughput drug screen in 47 multiple myeloma cell lines against the NCATS MIPE library collection: Karpas620_DSMZ cell viability assay (AID 1918959); note: nearly all actives have a fitted effect of over 30% in size; note: potency is the fitted concentration of half-maximal effect
Procedure, shortened: as §1

[8] = Quantitative High-Throughput drug screen in 47 multiple myeloma cell lines against the NCATS MIPE library collection: KMM1_JCRB cell viability assay (AID 1918960); note: nearly all actives have a fitted effect of over 30% in size; note: potency is the fitted concentration of half-maximal effect
Procedure, shortened: (§3)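 Here, 48 h treatment with MIPE 4.0 agents at 37 °C preceded an ATP luminescence read. Plating density was 500 cells per well.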

[9] = Quantitative High-Throughput drug screen in 47 multiple myeloma cell lines against the NCATS MIPE library collection: Karpas417_ECACC cell viability assay (AID 1918961); settings: Karpas417 myeloma viability, CellTiter-Glo ATP luminescence, 48 h; viability (% of DMSO): at 45.8 µM (top of the series); note: potency is the fitted concentration of half-maximal effect
Procedure, shortened: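 Myeloma cells (500 per well) were exposed to MIPE 4.0 compounds by pin transfer and incubated 48 hours at 37C, 5% CO2. Viability was read as ATP by CellTiter-Glo luminescence, normalised to DMSO (100%) and media-only (0%) wells.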

[10] = Quantitative High-Throughput drug screen in 47 multiple myeloma cell lines against the NCATS MIPE library collection: ARP1_JJKsccF8 cell viability assay (AID 1918928; note: nearly all actives have a fitted effect of over 40% in size; note: potency is the fitted concentration of half-maximal effect)
Procedure, shortened: as §3

Measured: Potency

CN(C)Cc1ccc(-c2nc3cccc4c3n2CCNC4=O)cc1
inactive: [1]
active: [2] 23.5 µM | [3] 23.5 µM | [4] 20.9 µM | [5] 18.7 µM | [6] 29.6 µM | [7] 23.5 µM | [8] 18.7 µM | [9] 14.8 µM

CC1(C)CCC(CN2CCN(c3ccc(C(=O)NS(=O)(=O)c4ccc(NCC5CCOCC5)c([N+](=O)[O-])c4)c(Oc4cnc5[nH]ccc5c4)c3)CC2)=C(c2ccc(Cl)cc2)C1
inactive: [1]
active: [2] 20.9 µM | [4] 20.9 µM | [5] 9.35 µM | [7] 0.332 µM | [8] 8.33 µM

CN(C)CCC(c1ccccc1)c1ccccn1 (stereo unspecified)
inactive: [1]

CNC(=O)c1ccc2cc(C3(O)CCn4cncc43)ccc2c1 (stereo unspecified)
not listed: [5] | [7] | [9]
inactive: all other assays above

Cc1cccc(Nc2nc(-c3ccncc3)cs2)c1
active: [2] 18.7 µM | [3] 18.7 µM | [5] 11.8 µM | [8] 23.5 µM
inactive: [1]

COc1ccc(C2Sc3ccccc3N(CCN(C)C)C(=O)C2OC(C)=O)cc1 (stereo unspecified)
inactive: [1] | [2] | [3] | [6] | [7] | [8]

COc1cc2c(cc1OC)CN(CCc1ccc(NC(=O)c3cc(OC)c(OC)cc3NC(=O)c3cnc4ccccc4c3)cc1)CC2
active: [3] 13.2 µM
not listed: [9] | [10]
inactive: all other assays above

CNC1CCC(N(Cc2cccc(-c3ccncc3)c2)C(=O)c2sc3c(F)ccc(F)c3c2Cl)CC1 (stereo unspecified)
active: [2] 14.8 µM | [3] 16.6 µM | [5] 23.5 µM | [6] 29.6 µM | [7] 16.6 µM | [8] 18.7 µM
inactive: [1]

CC(=O)Nc1ccc([C@H](C)C(=O)Nc2ncc(C(C)C)s2)cc1
inactive: [1]
active: [2] 1.87 µM | [3] 1.48 µM | [4] 0.743 µM | [5] 0.662 µM | [10] 2.64 µM | [6] 1.18 µM | [7] 2.35 µM | [8] 5.26 µM

O=C(O)CCc1nc(-c2ccccc2)c(-c2ccccc2)o1
inactive: [1]

COc1cc2ncnc(Nc3ccc(F)c(Cl)c3)c2cc1OCCCN1CCOCC1
inactive: [1]
active: [2] 19.1 µM | [3] 5.4 µM | [4] 6.05 µM | [5] 4.81 µM | [10] 48.1 µM | [6] 12.1 µM | [7] 6.79 µM | [8] 8.55 µM | [9] 3.4 µM

C=C1C(=O)[C@@]23C(CC[C@@H]1[C@H]2O)[C@@]12CO[C@]3(O)[C@@H](O)[C@@H]1C(C)(C)CC[C@@H]2O (stereo partly specified)
active: [2] 6.62 µM | [3] 3.72 µM | [4] 2.96 µM | [5] 1.48 µM | [6] 1.48 µM | [7] 0.935 µM | [8] 2.35 µM
inactive: [1]

CC(C)NCC(O)COc1cccc2[nH]ccc12 (stereo unspecified)
inactive: [1]

NC(=O)c1cccc2[nH]c(-c3ccc([C@H]4CCCN4)cc3F)nc12
inactive: [1] | [2] | [4]

O=c1[nH]cnc2c1ncn2[C@H]1CC[C@@H](CO)O1
not listed: [3] | [6] | [9]
inactive: all other assays above

COCCOC(=O)C1=C(C)NC2=C(C(=O)CC(c3ccccc3OC)C2)C1c1cccc(O)c1 (stereo unspecified)
inactive: [1]
active: [2] 14.8 µM | [3] 1.05 µM | [5] 11.8 µM | [6] 1.66 µM

O=C(O)c1cc(-c2ccccc2)nc2ccccc12
inactive: [1]

Cc1nc(N)sc1-c1ccnc(Nc2ccc(N3CCOCC3)cc2)n1
active: [2] 14.8 µM | [3] 10.5 µM | [4] 18.7 µM | [5] 2.64 µM | [10] 8.33 µM | [6] 5.26 µM | [7] 20.9 µM | [8] 4.69 µM
inactive: [1]

COC(=O)[C@@H]1[C@H]2C[C@H]3c4[nH]c5ccccc5c4CCN3C[C@@H]2CC[C@@H]1O
inactive: [1]

COc1cc2ncnc(-n3nc(-c4ccccn4)nc3N)c2cc1OC
active: [2] 11.8 µM | [3] 1.48 µM | [4] 14.8 µM | [6] 0.743 µM | [7] 0.418 µM | [8] 1.05 µM | [9] 0.132 µM
inactive: [1] | [5]

CCN(CC)CCNC(=O)c1ccc(N)cc1
inactive: [1]

CC(=O)O[C@]1(C(C)=O)CC[C@H]2[C@@H]3C=C(Cl)C4=CC(=O)[C@@H]5C[C@@H]5[C@]4(C)[C@H]3CC[C@@]21C
inactive: [1]

CCOC(=O)C1=C(N)Oc2ccc(Br)cc2C1C(C#N)C(=O)OCC (stereo unspecified)
inactive: [1]
active: [2] 20.9 µM | [3] 14.8 µM | [4] 20.9 µM | [7] 18.7 µM | [8] 16.6 µM | [9] 8.33 µM

NC(=O)c1ccc2nc(-c3ccc(Oc4ccc(Cl)cc4)cc3)[nH]c2c1
inactive: [1] | [4]
active: [2] 0.166 µM | [3] 0.0264 µM | [5] 1.48 µM | [6] 5.9 µM | [8] 0.469 µM | [9] 0.187 µM

CN(C)C1CCN(C(=O)c2ccc(NC(=O)Nc3nc(N4CCOCC4)nc(N4CCOCC4)n3)cc2)CC1
inactive: [1]
active: [2] 0.0093 µM | [4] 0.166 µM | [5] 1.18 µM | [10] 0.0166 µM | [9] 0.0662 µM

Clc1ccc(Cn2c(CN3CCCC3)nc3ccccc32)cc1
inactive: [1]

COc1cc(Nc2ncc(F)c(Nc3ccc4c(n3)NC(=O)C(C)(C)O4)n2)cc(OC)c1OC
active: [2] 20.9 µM | [3] 1.18 µM | [10] 5.9 µM
inactive: [1] | [5] | [7]

CC(C)(C)c1cc(C(=O)O)c(NC(=O)Nc2ccc3[nH]ncc3c2)s1
not listed: [3] | [9] | [10]
inactive: all other assays above

O=C(CCN1CCN(C(=O)OCc2cc(Cl)cc(Cl)c2)CC1)c1ccc2[nH]c(=O)oc2c1
active: [5] 1.18 µM | [6] 0.0166 µM
inactive: [1] | [2] | [4] | [10] | [8]

CC(C)(C)NC(=O)Nc1cccc(Nc2ncc(F)c(NC(C)(C)CO)n2)c1
inactive: [1] | [2] | [4] | [7]
active: [5] 14.8 µM

CCCNC(=O)NS(=O)(=O)c1ccc(Cl)cc1
inactive: [1]

CC(=O)CCCCn1c(=O)c2c(ncn2C)n(C)c1=O
inactive: [1]

CCN1CCC[C@H]1CNC(=O)c1cc(S(N)(=O)=O)ccc1OC
inactive: [1]

O=C(CCCCCCC(=O)Nc1ccccc1)NO
inactive: [1]
active: [2] 2.35 µM | [3] 1.32 µM | [4] 7.43 µM | [5] 1.05 µM | [6] 1.18 µM | [7] 3.32 µM | [8] 1.32 µM | [9] 1.05 µM

COc1ccccc1N1CCN(CCCNc2cc(=O)n(C)c(=O)n2C)CC1
inactive: [1]

O=C(Nc1ccccc1-c1cn2c(CN3CCNCC3)csc2n1)c1cnc2ccccc2n1
active: [2] 9.35 µM | [3] 4.69 µM | [4] 20.9 µM
inactive: [1] | [6] | [7] | [8]

O=C(NCc1ccccc1)c1csc(Nc2ccncn2)n1
inactive: [1]
active: [2] 14.8 µM | [3] 14.8 µM | [4] 18.7 µM | [5] 9.35 µM | [6] 10.5 µM | [7] 6.62 µM | [8] 9.35 µM | [9] 10.5 µM

Cc1c(NC(=O)c2ccc(C(C)(C)C)cc2)cccc1-c1cn(C)c(=O)c(Nc2ccc(C(=O)N3CCOCC3)cc2)n1
active: [2] 23.5 µM | [3] 23.5 µM | [4] 18.7 µM | [7] 9.35 µM | [8] 6.62 µM
inactive: [1]

NC(=O)c1cnc(-c2ccc(C3(N)CCC3)cc2)c(-c2ccccc2)c1
inactive: [1] | [2]
active: [3] 6.62 µM | [4] 1.66 µM | [10] 8.33 µM

COc1ccc2c(Oc3ccc(NC(=O)c4c(C)n(CC(C)(C)O)n(-c5ccccc5)c4=O)cc3F)ccnc2c1
inactive: [1] | [9]
active: [2] 26.4 µM | [3] 23.5 µM | [6] 20.9 µM | [7] 23.5 µM

COc1ccc(C2CC(c3ccccc3)=NN2c2ccc(S(N)(=O)=O)cc2)cc1 (stereo unspecified)
active: [5] 11.8 µM | [6] 23.5 µM | [7] 16.6 µM | [8] 18.7 µM
inactive: [1]

NS(=O)(=O)c1cccc2c1C(=O)c1cccc(O)c1C2=O
active: [2] 0.935 µM | [3] 0.418 µM | [4] 0.935 µM | [5] 0.166 µM | [10] 0.332 µM | [6] 0.264 µM | [7] 0.148 µM | [8] 0.264 µM | [9] 0.148 µM

COc1ccc(Cc2ccc(NC(N)=O)cc2)cc1-c1cccc(Cl)c1
inactive: [1] | [2] | [4] | [10]

Cc1ccccc1C(C(=O)NC1CCCCC1)N(C(=O)Cn1ccnc1C)c1cccc(F)c1 (stereo unspecified)
inactive: [1] | [10] | [7] | [8]
active: [3] 11.8 µM

CC(C)[C@H](CO)Nc1nc(Nc2ccc(C(=O)O)c(Cl)c2)c2ncn(C(C)C)c2n1
inactive: [1]
active: [3] 1.48 µM

CC(C)(C)OC(=O)N[C@H]1CCCCCC=C[C@@H]2C[C@@]2(C(=O)NS(=O)(=O)C2CC2)NC(=O)[C@@H]2C[C@@H](OC(=O)N3Cc4cccc(F)c4C3)CN2C1=O
inactive: [2] | [3] | [4] | [5] | [10]

COCCOc1nc(-c2ccc(Cl)c(Cl)c2)n(-c2ccc(NC(=O)CCl)cc2)n1
inactive: [1]
active: [3] 9.35 µM | [5] 16.6 µM | [10] 23.5 µM | [6] 16.6 µM | [7] 16.6 µM | [8] 14.8 µM | [9] 16.6 µM
